Data taken from PubChem BioAssay (NCATS).
Results filed as inconclusive are left out. This is one part of the list. Calls of active or inactive are those of the source. Unless noted, calls follow the shape of the dose curve; as a rule, active = well fitted curve in the direction sought with a large enough effect; inconclusive = small, poorly fitted or top-dose-only effect, or another doubt; inactive = no such curve, though single readings can be large; an effect the other way counts as inactive or inconclusive.

Legend:
[1] = qHTS profiling for inhibitors of Plasmodium falciparum (3D7) proliferation (AID 743322);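 also: infected erythrocytes exposed to compound for 72 h before lysis; 100% = DMSO vehicle wells and 0% = 0.29 µM artemisinin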; conditions: P. falciparum 3D7 proliferation; at 28.7 µM (top of the series)
Outline: (§1)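 Erythrocytes infected with P. falciparum (0.3% parasitemia, 2.5% hematocrit) incubated with compounds 72 h at 37 C, 5% CO2. Lysis with saponin/Triton buffer containing SYBR Green I, overnight at room temperature in the dark; DNA fluorescence (485/535 nm) normalised to 0.29 uM artemisinin and DMSO.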

[2] = qHTS profiling for inhibitors of Plasmodium falciparum (DD2) proliferation (AID 743323; call rule not given here); conditions: lower = more inhibition; at 28.7 µM (top of the series)
Outline: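 SYBR Green fluorescence (ex 485, em 535 nm) of lysed cultures gives parasite DNA content; wells normalized to artemisinin (0.29 uM) and DMSO controls. Infected red cells: 0.3% parasitemia, 2.5% hematocrit, 72 h, 37 C.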

[3] = qHTS profiling for inhibitors of Plasmodium falciparum (HB3) proliferation (AID 743324); conditions: Plasmodium falciparum HB3 blood-stage proliferation; at 28.7 µM (top of the series);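 also: 100% = DMSO vehicle wells and 0% = artemisinin-treated control wells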
Outline: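 P. falciparum HB3 grown in erythrocytes (0.3% parasitemia, 2.5% hematocrit final) with compound for 72 h at 37 C, 5% CO2. Parasite DNA detected by SYBR Green after saponin/triton lysis overnight; normalized to 0.29 uM artemisinin and DMSO.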

[4] = target: Calcium and integrin-binding protein 1 (Homo sapiens) (UniProt Q99828); experiment: Primary qHTS for Identification of Calcium Integrin Binding Protein 1 (CIB1) Competitor (AID 1508620);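 also: GST tagged CIB1 binding a fluorescein labelled alphaIIb integrin peptide tracer; top concentration of the series differs between compounds; % is scaled to controls: 0 for no effect and ±100 for the full control effect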
Outline: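 Fluorescence polarization competition: GST-tagged CIB1 (1 uM final) preincubated with compound 15 min at room temperature, then FITC-labelled alphaIIb peptide (100 nM final) added. After 15 min at room temperature, polarization read at Ex 480/Em 540.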

[5] = target: Ubiquitin carboxyl-terminal hydrolase 2 (Homo sapiens) (UniProt O75604); experiment: qHTS for Inhibitors of Ubiquitin-specific Protease USP2a Using CHOP2 as the Reporter: K484 Substrate (AID 652173);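 also: cleavage of internally quenched K48 di-ubiquitin substrate measured as rising fluorescence over time; nearly all actives have a fitted effect of over 70% in size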; also: potency is read from the fitted curve at half-maximal effect
Outline: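 USP2 (dispensed at 5 nM) was pinned with compounds, then DiUb K48 internally quenched fluorescent substrate (dispensed at 100 nM) was added. The buffer was 20 mM Tris pH 8, 2 mM beta-mercaptoethanol and 0.05% CHAPS. Cleavage was read kinetically as rising fluorescence, Ex 525/Em 598.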

[6] = qHTS profiling of the MIPE4 collection as inhibitors of Plasmodium falciparum (3D7) proliferation (AID 743344; call rule not given here;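 also: scaled between DMSO vehicle wells and 0.29 µM artemisinin as full inhibition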); conditions: P. falciparum 3D7 in erythrocytes, SYBR Green DNA fluorescence, 72 h; at 28.5 µM (top of the series)
Outline: as §1

[7] = qHTS profiling of the MIPE4 collection as inhibitors of Plasmodium falciparum (DD2) proliferation (AID 743345; call rule not given here); conditions: P. falciparum Dd2 in erythrocytes, SYBR Green DNA, 72 h; at 28.5 µM (top of the series)
Outline: as §1

[8] = qHTS profiling of the MIPE4 collection as inhibitors of Plasmodium falciparum (DD2) proliferation (Rep 2) (AID 743346; call rule not given here); conditions: P. falciparum Dd2 in erythrocytes, SYBR Green DNA, 72 h; at 28.5 µM (top of the series)
Outline: as §1

[9] = qHTS profiling of the MIPE4 collection as inhibitors of Plasmodium falciparum (HB3) proliferation (AID 743347; call rule not given here;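 also: plate controls were DMSO vehicle wells for no effect and artemisinin wells for full effect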); conditions: P. falciparum HB3 in erythrocytes, SYBR Green DNA, 72 h; at 28.5 µM (top of the series)
Outline: as §1

[10] = target: Cytochrome P450 3A4 (Homo sapiens) (UniProt P08684); experiment: qHTS Assay for Inhibitors and Substrates of Cytochrome P450 3A4 (AID 884); also: nearly all actives have a fitted effect of over 50% in size; also: potency is read from the fitted curve at half-maximal effect
Outline: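 20 nM human CYP3A4 with 25 uM Luciferin-PPXE (at KM) in 200 mM KPO4, preincubated 10 min with compound; NADPH regeneration started a 60 min RT reaction. Luciferin detected by luminescence, normalized to 57 uM ketoconazole as full inhibition.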

[11] = target: Cytochrome P450 3A4 (Homo sapiens) (UniProt P08684); experiment: qHTS Assay for Activators of Cytochrome P450 3A4 (AID 885); also: nearly all actives have a fitted effect of over 65% in size
Outline: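 20nM CYP3A4 + 25uM Luciferin-PPXE (=KM), 200mM KPO4; cpd 10 min RT; NADPH regen, 60 min RT; stop w/ detection buffer, 20 min; luminescence. Normalized to 57 uM ketoconazole.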

[12] = target: Flap endonuclease 1 (Homo sapiens) (UniProt P39748); experiment: qHTS Assay for the Inhibitors of FEN1: Confirmatory Assay for Cherry-picked Compounds (AID 720498); conditions: FEN1 flap cleavage, TAMRA/BHQ2 fluorogenic DNA substrate; also: potency is read from the fitted curve at half-maximal effect; nearly all actives have a fitted effect of over 60% in size
Outline: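 FEN1 at 10 nM was preincubated with compound for 15 min at room temperature, then 50 nM (final) double-flap DNA substrate was added. TAMRA fluorescence released from the BHQ-2-quenched flap was read at 0 and 15 min (ex 525/em 598 nm).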

[13] = target: DNA polymerase kappa (Homo sapiens) (UniProt Q9UBT6); experiment: qHTS for Inhibitors of Polymerase Kappa: Confirmatory Assay for Cherry-picked Compounds (AID 720501); conditions: purified Pol-kappa, fluorescent strand-displacement substrate; also: potency is read from the fitted curve at half-maximal effect
Outline: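 10 nM human Pol-kappa was preincubated with compound 15 min at room temperature, then 50 nM (final) primer/template substrate with TAMRA-labeled reporter strand and BHQ-2-labeled template added. Fluorescence (Ex 525, Em 598 nm) read at 0 and 10 min.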

Sequence of Cytochrome P450 3A4 (Homo sapiens) (P08684 whole entry, looked up): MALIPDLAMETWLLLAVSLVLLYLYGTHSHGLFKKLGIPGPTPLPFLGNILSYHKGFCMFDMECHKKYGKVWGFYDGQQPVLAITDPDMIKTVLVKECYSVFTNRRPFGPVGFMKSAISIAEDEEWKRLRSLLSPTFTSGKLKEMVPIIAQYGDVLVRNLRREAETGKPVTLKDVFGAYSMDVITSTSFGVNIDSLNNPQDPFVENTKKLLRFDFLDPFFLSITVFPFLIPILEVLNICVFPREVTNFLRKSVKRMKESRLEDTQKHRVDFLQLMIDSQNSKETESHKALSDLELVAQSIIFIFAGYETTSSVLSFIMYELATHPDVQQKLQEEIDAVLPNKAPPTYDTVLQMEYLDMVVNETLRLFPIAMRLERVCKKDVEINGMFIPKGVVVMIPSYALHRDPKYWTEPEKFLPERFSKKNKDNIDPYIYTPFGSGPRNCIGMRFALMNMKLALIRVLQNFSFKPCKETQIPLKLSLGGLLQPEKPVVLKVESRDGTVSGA
Sequence of Ubiquitin carboxyl-terminal hydrolase 2 (Homo sapiens) (O75604 whole entry, looked up): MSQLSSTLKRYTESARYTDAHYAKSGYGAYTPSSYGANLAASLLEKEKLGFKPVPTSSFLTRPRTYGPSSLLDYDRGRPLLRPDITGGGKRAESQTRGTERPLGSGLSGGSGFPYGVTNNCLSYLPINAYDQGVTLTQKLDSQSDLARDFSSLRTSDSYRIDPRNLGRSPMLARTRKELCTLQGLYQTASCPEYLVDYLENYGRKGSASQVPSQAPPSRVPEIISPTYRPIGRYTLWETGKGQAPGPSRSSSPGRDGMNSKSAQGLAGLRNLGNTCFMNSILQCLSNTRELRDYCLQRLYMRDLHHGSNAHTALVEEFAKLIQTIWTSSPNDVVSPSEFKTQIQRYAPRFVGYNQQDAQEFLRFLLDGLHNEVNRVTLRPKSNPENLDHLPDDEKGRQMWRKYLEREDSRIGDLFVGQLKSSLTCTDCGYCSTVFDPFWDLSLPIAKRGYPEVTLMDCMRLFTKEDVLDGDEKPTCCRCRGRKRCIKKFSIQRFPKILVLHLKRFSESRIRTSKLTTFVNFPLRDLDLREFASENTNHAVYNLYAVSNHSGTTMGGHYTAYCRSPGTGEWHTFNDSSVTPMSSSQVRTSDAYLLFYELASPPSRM
Sequence of Calcium and integrin-binding protein 1 (Homo sapiens) (Q99828 whole entry, looked up): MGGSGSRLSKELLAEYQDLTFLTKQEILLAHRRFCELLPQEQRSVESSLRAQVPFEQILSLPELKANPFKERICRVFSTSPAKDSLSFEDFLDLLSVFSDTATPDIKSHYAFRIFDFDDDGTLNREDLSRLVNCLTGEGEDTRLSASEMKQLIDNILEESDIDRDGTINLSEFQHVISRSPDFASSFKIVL
Sequence of DNA polymerase kappa (Homo sapiens) (Q9UBT6 whole entry, looked up): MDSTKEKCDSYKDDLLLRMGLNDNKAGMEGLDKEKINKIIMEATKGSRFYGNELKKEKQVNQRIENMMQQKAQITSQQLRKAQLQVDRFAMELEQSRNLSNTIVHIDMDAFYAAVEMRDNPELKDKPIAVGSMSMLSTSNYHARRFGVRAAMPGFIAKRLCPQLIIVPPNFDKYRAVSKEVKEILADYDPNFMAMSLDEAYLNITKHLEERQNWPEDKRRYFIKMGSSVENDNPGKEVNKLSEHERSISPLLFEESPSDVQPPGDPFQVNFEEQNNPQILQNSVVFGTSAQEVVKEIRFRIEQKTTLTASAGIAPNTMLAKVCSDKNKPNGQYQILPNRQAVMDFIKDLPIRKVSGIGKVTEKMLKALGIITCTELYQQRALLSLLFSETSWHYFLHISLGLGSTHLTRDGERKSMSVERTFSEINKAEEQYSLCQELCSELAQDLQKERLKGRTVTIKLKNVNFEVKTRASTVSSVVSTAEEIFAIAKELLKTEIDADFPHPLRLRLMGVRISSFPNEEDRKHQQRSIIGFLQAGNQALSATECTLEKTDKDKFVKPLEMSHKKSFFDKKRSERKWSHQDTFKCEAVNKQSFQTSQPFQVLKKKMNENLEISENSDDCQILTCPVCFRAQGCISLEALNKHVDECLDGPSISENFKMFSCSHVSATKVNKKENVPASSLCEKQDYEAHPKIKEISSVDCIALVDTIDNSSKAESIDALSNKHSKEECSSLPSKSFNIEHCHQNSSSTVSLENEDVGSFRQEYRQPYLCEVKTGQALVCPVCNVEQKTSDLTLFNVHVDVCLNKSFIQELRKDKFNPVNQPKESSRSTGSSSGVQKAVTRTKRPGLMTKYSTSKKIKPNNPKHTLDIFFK
Sequence of Flap endonuclease 1 (Homo sapiens) (P39748 whole entry, looked up): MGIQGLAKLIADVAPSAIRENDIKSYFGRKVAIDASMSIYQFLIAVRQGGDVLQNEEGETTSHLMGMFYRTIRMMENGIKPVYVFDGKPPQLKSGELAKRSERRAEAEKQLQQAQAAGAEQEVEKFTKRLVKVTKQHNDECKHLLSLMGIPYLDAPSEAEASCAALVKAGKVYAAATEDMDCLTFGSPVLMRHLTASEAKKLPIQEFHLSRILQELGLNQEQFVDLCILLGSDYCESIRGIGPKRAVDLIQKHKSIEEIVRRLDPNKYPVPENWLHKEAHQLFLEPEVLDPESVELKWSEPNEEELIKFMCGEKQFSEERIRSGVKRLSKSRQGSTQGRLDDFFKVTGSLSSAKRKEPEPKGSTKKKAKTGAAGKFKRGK

CC(C)(C)OC(=O)N[C@@H](Cc1ccc(O[S+](=O)([O-])c2cccc3cnccc23)cc1)C(=O)N1CCN(c2ccccc2)CC1
remaining parasite growth % (stronger effect = lower value) [1]: -1.52%
activity, percent of control [2]: -0.0871%
remaining proliferation (% of control), lower = more inhibition [3]: -0.489%
Potency [4]: inactive

CC1CCC(C(=O)Nc2ccc([S+](=O)([O-])Nc3nccs3)cc2)CC1 (stereo not given)
Potency [5]: inactive
Potency [4]: inactive

N[C@@H](Cc1ccc(O[S+](=O)([O-])c2cccc3cccnc23)cc1)C(=O)N1CCN(c2ccccc2)CC1
remaining parasite growth % (stronger effect = lower value) [1]: 0.473%
activity, percent of control [2]: 1%
remaining proliferation (% of control), lower = more inhibition [3]: 0.538%
Potency [4]: inactive

Cc1ccc(-c2cc(C(=O)Nc3ccccc3Cl)c3ccccc3n2)cc1C
Potency [5]: 13.7 µM (active)
Potency [4]: inactive

CC(C)(C)c1cc(O)c(CN)c(C(C)(C)C)c1
remaining parasite growth % (stronger effect = lower value) [1]: -0.824%
activity, percent of control [2]: 0.498%
remaining proliferation (% of control), lower = more inhibition [3]: -0.148%
parasite growth, % of DMSO control [6]: 6.1%
parasite growth remaining, % of DMSO control (lower = more inhibition) [7]: 7.28%
parasite growth, % of control (lower = inhibition) [8]: 19.6%
growth, % of control [9]: 4.33%
Potency [4]: inactive

N[C@@H](Cc1ccc(O[S+](=O)([O-])c2cccc3cnccc23)cc1)C(=O)N1CCN(c2ccccc2)CC1
remaining parasite growth % (stronger effect = lower value) [1]: -0.448%
activity, percent of control [2]: 3.27%
remaining proliferation (% of control), lower = more inhibition [3]: 1.2%
Potency [4]: inactive

O=C(NCCN1CCCC1)[C@H](Cc1ccc(OS(=O)(=O)c2cccc3cnccc23)cc1)NS(=O)(=O)c1cccc2cnccc12
remaining parasite growth % (stronger effect = lower value) [1]: 0.578%
activity, percent of control [2]: 49.2%
remaining proliferation (% of control), lower = more inhibition [3]: 1.37%
Potency [4]: inactive

CCCn1c(-c2ccc(F)cc2)nc2c(NCCN3CCCC3)nc(C)nc21
Potency [10]: inactive
Potency [4]: inactive

Cc1nc(NCc2ccccc2)c2nc(-c3ccccc3)n(CCCN3CCOCC3)c2n1
Potency [10]: 3.98 µM (active)
Potency [11]: inactive
Potency [4]: inactive

CCN1CCCC1Cn1c(-c2ccccc2)nc2c(N(CCOC)CCOC)nc(C)nc21 (stereo not given)
Potency [10]: 15.8 µM (active)
Potency [11]: inactive
Potency [4]: inactive

O=C([C@H](Cc1ccc(O[S+](=O)([O-])c2cccc3cnccc23)cc1)N[S+](=O)([O-])c1cccc2cnccc12)N1CCN(Cc2ccccc2)CC1
parasite growth, % of DMSO control [6]: 4.76%
parasite growth remaining, % of DMSO control (lower = more inhibition) [7]: 6.64%
parasite growth, % of control (lower = inhibition) [8]: 19.3%
growth, % of control [9]: 5.19%
Potency [4]: inactive

O=C(Nc1ccc(-c2ccccc2)cc1)[C@H](Cc1ccc(O[S+](=O)([O-])c2cccc3cnccc23)cc1)N[S+](=O)([O-])c1cccc2cnccc12
parasite growth, % of DMSO control [6]: 5.02%
parasite growth remaining, % of DMSO control (lower = more inhibition) [7]: 10.4%
parasite growth, % of control (lower = inhibition) [8]: 17.5%
growth, % of control [9]: 6.38%
Potency [4]: inactive

CC(C)(C)OC(=O)N[C@@H](Cc1ccc(OS(=O)(=O)c2cccc3cnccc23)cc1)C(=O)N1CCCN(C(=O)OC(C)(C)C)CC1
parasite growth, % of DMSO control [6]: 5.32%
parasite growth remaining, % of DMSO control (lower = more inhibition) [7]: 7.99%
parasite growth, % of control (lower = inhibition) [8]: 34.3%
growth, % of control [9]: 7.55%
Potency [4]: inactive

Cc1ccc(S(=O)(=O)Nc2ccc(C(=O)Nc3nc(-c4ccc(Cl)cc4)cs3)cc2)cc1
Potency [5]: 3.06 µM (active)
Potency [4]: inactive

N[C@@H](Cc1ccc(OS(=O)(=O)c2cccnc2)cc1)C(=O)N1CCN(c2ccccc2)CC1
remaining parasite growth % (stronger effect = lower value) [1]: 41.2%
activity, percent of control [2]: 15.1%
remaining proliferation (% of control), lower = more inhibition [3]: 27.8%
Potency [4]: inactive

CCCn1c(C)nc2c(NCCCCN(CC)CC)nc(C)nc21
Potency [11]: inactive
Potency [4]: inactive

COc1ccc(-c2ccc3ncnc(NCc4cccs4)c3c2)cc1OC
Potency [12]: 37.9 µM (active)
Potency [4]: inactive

O=C(Cc1ccc2ccccc2c1)Nc1ccc(S(=O)(=O)Nc2nccs2)cc1
Potency [5]: 12.2 µM (active)
Potency [4]: inactive

COc1cc(Cl)ccc1C(=O)Nc1nc(-c2ccccc2)cs1
Potency [5]: 13.7 µM (active)
Potency [4]: inactive

O=C(Nc1nc(-c2ccccc2)cs1)c1ccccc1[N+](=O)[O-]
Potency [5]: 12.2 µM (active)
Potency [4]: inactive

Cc1ccc(-c2cc(C(=O)Nc3ccc(-n4cccn4)cc3)c3ccccc3n2)cc1C
Potency [5]: 8.63 µM (active)
Potency [4]: inactive

Cc1ccc(NS(=O)(=O)c2ccc(C(=O)Nc3nc(-c4ccccc4)cs3)cc2)cc1
Potency [5]: 3.43 µM (active)
Potency [4]: inactive

Cc1ccc(S(=O)(=O)Nc2ccccc2C(=O)Nc2ccc(-c3ccccc3)nc2)cc1
Potency [5]: 4.85 µM (active)
Potency [4]: inactive

O=C([C@H](Cc1ccc(O[S+](=O)([O-])c2cccnc2)cc1)N[S+](=O)([O-])c1cccc2cnccc12)N1CCN(c2ccccc2)CC1
remaining parasite growth % (stronger effect = lower value) [1]: 0.0541%
activity, percent of control [2]: 4.11%
remaining proliferation (% of control), lower = more inhibition [3]: 0.563%
Potency [4]: inactive

CC(C)(C)OC(=O)N[C@@H](Cc1ccc(O[S+](=O)([O-])c2cccc3cnccc23)cc1)C(=O)N1CCN(Cc2ccccc2)CC1
parasite growth, % of DMSO control [6]: 5.32%
parasite growth remaining, % of DMSO control (lower = more inhibition) [7]: 7.86%
parasite growth, % of control (lower = inhibition) [8]: 22.5%
growth, % of control [9]: 10.3%
Potency [4]: inactive

COc1ccc(C2=Nn3c(nnc3-c3ccccc3OC)SC2)cc1OC1CCCC1
Potency [13]: 4.23 µM (active)
Potency [4]: inactive

CC1(C)CC(C(=O)Nc2ccc([S+](=O)([O-])Nc3nccs3)cc2)C1
Potency [5]: inactive
Potency [4]: inactive

Cc1nc(NCCO)c2nc(-c3ccccc3)n(CC3CCN(C)CC3)c2n1
Potency [10]: inactive
Potency [4]: inactive

CNC1CCC(N(Cc2ccc(OC)c(-c3ccc(C#N)cc3)c2)C(=O)c2sc3ccccc3c2Cl)CC1 (stereo not given)
remaining parasite growth % (stronger effect = lower value) [1]: -1.61%
activity, percent of control [2]: -0.637%
remaining proliferation (% of control), lower = more inhibition [3]: -1.57%
Potency [4]: inactive

Cc1nc(NCc2ccccc2)c2nc(-c3ccccc3)n(CCN3CCOCC3)c2n1
Potency [10]: 0.631 µM (active)
Potency [11]: inactive
Potency [4]: inactive
